Screening results: PubChem, National Center for Advancing Translational Sciences (NCATS)
In the library only some 4.7% were active in any assay of this set; here they are far more common.
D1 ag – Allosteric Agonists of the Human D1 Dopamine Receptor: qHTS; activation, % at 2 µM; AID 504660, 2011; D(1A) dopamine receptor (Homo sapiens), P21728; 1% of 360,000 active; HEK293 T-REx D1 cells, calcium flux, agonist mode; also: 0% is about no effect
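Inducible HEK293 T-REx D1 cells, force-coupled to calcium signalling, were plated at 4000 cells/well with tetracycline and held overnight at 30 C. After no-wash calcium dye loading, compound-evoked calcium rise over 180 s flagged agonists.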
D1 PAM – Potentiators of Human D1 Dopamine Receptor: qHTS; D(1A) dopamine receptor (Homo sapiens), P21728; HEK293 TREx D1 cells, calcium flux, dopamine EC20 potentiation; potentiation, % at 10 µM; 0.036% of 360,000 active; in the data active = potentiation above about 30%; also: 0% is about no effect
TRHR enhancer – qHTS for Small Molecule Agonists and Allosteric Enhancers of Human TRH Receptor: Primary Screen for Enhancers | Thyrotropin-releasing hormone receptor (Homo sapiens), P34981 | TRHR cells, fluo-8 calcium fluorescence, EC20 TRH enhancement | enhancement, % at 2 µM | 0.66% of 360,000 active | AID 493056, 2011; in the data active = enhancement above about 30%; also: 0% is about no effect
Target sequence (P34981 whole entry, looked up): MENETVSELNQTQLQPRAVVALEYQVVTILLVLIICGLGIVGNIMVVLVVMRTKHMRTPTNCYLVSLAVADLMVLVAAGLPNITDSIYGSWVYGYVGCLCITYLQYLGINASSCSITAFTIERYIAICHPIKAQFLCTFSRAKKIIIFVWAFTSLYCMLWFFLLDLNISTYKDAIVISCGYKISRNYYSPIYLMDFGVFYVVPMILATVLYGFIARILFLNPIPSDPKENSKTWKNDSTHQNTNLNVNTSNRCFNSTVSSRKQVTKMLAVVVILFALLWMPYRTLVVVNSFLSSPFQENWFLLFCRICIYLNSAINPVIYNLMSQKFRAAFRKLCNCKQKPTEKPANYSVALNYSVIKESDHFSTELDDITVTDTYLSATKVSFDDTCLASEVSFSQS
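Enhancer read-out: after compound pinning and an initial kinetic agonist-mode read, an EC20 of TRH (10 nM final) was injected and fluo-8 calcium signal (Ex 480/Em 530) followed at 1 s/cycle for 100 cycles in TRHR-expressing cells.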
TRHR ag – qHTS for Small Molecule Agonists and Allosteric Enhancers of Human TRH Receptor: Primary Screen for Agonists; activation, % at 2 µM; 0.18% of 360,000 active; AID 493084, 2011; TRHR cells, calcium flux fluo-8, FDSS agonist mode; also: 0% is about no effect
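Agonist-mode FDSS calcium read (Ex 480/Em 530, 1 s cycles) in 1536-well TRHR cells with fluo-8 dye, after 10-cycle baseline and 23 nL compound addition; TRH at EC20 (10 nM final) added afterwards for the enhancer phase.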
D1 antagonist – Antagonist of Human D 1 Dopamine Receptor: qHTS; activity change, negative = inhibition, % at 10 µM; 3.2% of 360,000 active; D(1A) dopamine receptor (Homo sapiens), P21728; HEK293 TREx D1 cells, calcium flux, dopamine EC80; hits give low values; in the data active = activity change below about -30%; also: % is scaled to controls: 0 for no effect and ±100 for the full control effect
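HEK293 T-REx cells expressing inducible, force-coupled D1 receptor; no-wash Ca dye, 30–90 min RT. Cmpd → 180 s read at 1 Hz → EC80 DA → 180 s read.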
* hit, by the source's call; x = no result shown. Rule as the data show it, unless noted: active = activation above about 30%; inactive = the rest.

SMILES	D1 ag	D1 PAM	TRHR enhancer	TRHR ag	D1 antagonist
CCOc1ccc(C(=O)NC2CC3CCCC(C2)N3Cc2ccccc2)cc1 (centres undefined)	5.2	-14.0	20.9	0.5	-15.8
O=c1[nH]c2ccccc2nc1/C=C/c1ccccc1	3.8	-6.0	1.2	2.1	-6.6
O=C(NC1CC2CCC(C1)N2Cc1ccccc1)c1cccc(F)c1 (centres undefined)	3.5	-7.8	3.6	0.1	-50.3*
CC(=O)Nc1ccc(Nc2nc3ccc(Cl)cc3n3cnnc23)cc1	-2.7	-2.9	5.0	0.8	6.3
CCCN(CCC)C(=O)CN1C(=O)CSc2ccc(S(=O)(=O)N3CCC(C)CC3)cc21	3.1	-5.2	-4.8	4.0	-90.7*
O=C(Nc1ccccc1)Nc1ccc(F)c([N+](=O)[O-])c1	29.5	-10.7	-7.4	2.6	-47.7*
Cc1cc(OCC(=O)Nc2ccncc2)c(C)cc1Br	19.5	-12.3	-8.8	0.5	-33.1*
CNC(=O)c1cc(S(=O)(=O)N2CC(C)OC(C)C2)ccc1N1CCOCC1 (centres undefined)	1.0	-3.4	2.3	0.6	-18.0
O=C1CCC2CCCCC2(O)O1 (centres undefined)	2.4	4.0	33.4*	0.2	-4.3
COc1ccc(-c2[nH]ncc2CN2CCCCCCC2)c(OC)c1	-0.9	6.7	2.5	-0.1	-7.3
O=C(NCCc1ccccc1)C1CCN(C2CCN(Cc3ccco3)CC2)CC1	2.1	2.8	-5.5	0.5	-34.8*
CC(CC(=O)O)CC(=O)Nc1ccccc1C(=O)O (centres undefined)	3.7	-4.2	-4.4	0.0	-30.1*
O=C(Nc1ccc(-c2nc3cc(Cl)ccc3c(=O)o2)cc1)c1ccco1	1.0	-8.6	8.4	-0.4	-31.9*
COc1cc(O)c(C(CC(=O)N2CCCCC2)c2cc(OC)c(OC)c(OC)c2)c(OC)c1 (centres undefined)	7.3	-3.0	-1.5	-0.1	-10.4
COC(=O)/C=C/c1cnc[nH]1	2.0	8.4	-0.6	0.7	-30.9*
O=S(=O)(c1ccc(Cl)cc1)c1nnn2c1nc(NC1CCCCC1)c1sccc12	1.1	-4.5	-10.3	0.5	-6.7
CCOc1ccc(N(CC(=O)N/N=C/c2ccccn2)S(=O)(=O)c2ccc(Cl)cc2)cc1	3.8	1.4	-2.3	-0.5	20.0
CCCCOc1ccc(-c2cc(C(F)(F)F)c(C#N)c(SCC(=O)O)n2)cc1	67.8*	-6.2	8.0	0.0	-2.8
Cc1ccc(CNC(=O)c2cnc3c(-c4ccc(F)cc4)c(C)nn3c2C)o1	1.7	-8.6	-5.9	-0.6	-42.8*
CCOc1ccc(N(CC(=O)N/N=C(\C)c2cccc(NC(C)=O)c2)S(=O)(=O)c2ccccc2)cc1	2.5	-0.9	2.6	0.5	-4.0
CCOC(=O)c1sc2ccccc2c1S(=O)(=O)NCc1ccc(F)cc1	4.3	-2.8	-1.7	0.4	-7.1
CC(C)(C)c1ccc(-c2nc(SCC(=O)Nc3ccc(Cl)cc3)[nH]c(=O)c2C#N)cc1	131.7*	-2.4	16.1	4.6	-11.3
COc1ccccc1Nc1ccncc1[N+](=O)[O-]	12.0	-4.5	-3.5	-0.5	-48.2*
CCN(CC)c1ccc(NS(=O)(=O)c2cc3[nH]c(=O)c(=O)[nH]c3cc2C)c(C)c1	0.7	-1.7	3.7	-0.3	-37.8*
Cc1ccc(C)c(C(C)NC(=S)NC2CCCCC2)c1 (centres undefined)	16.6	-2.0	-4.8	0.9	-2.5
SMILES	D1 ag	D1 PAM	TRHR enhancer	TRHR ag	D1 antagonist
Cc1ccc(NC(=O)CN(C)C(=O)c2ccc(-n3cncn3)c([N+](=O)[O-])c2)cc1	-0.5	-5.2	16.7	0.0	-54.8*
CCc1ccc(OCC(=O)Nc2ccncc2)c(Br)c1	9.3	-13.3	-1.4	0.0	-29.5
COc1ccc(O)c(C(=O)c2cnn(C(=O)c3cc(C)oc3C)c2)c1	1.8	-8.6	-4.6	0.0	-46.2*
CS(=O)(=O)c1cccc(C(=O)NCc2ccccc2)c1	0.8	8.5	-2.7	-0.7	7.7
COc1ccc(OC)c(CCNc2nc3cc(OC)c(OC)cc3c3nc(-c4cccnc4)nn23)c1	1.4	-0.8	-2.9	0.1	20.8
CCCNC(=O)C1CCC(Cn2c(=O)c3sccc3n(CC(=O)N(CC)CC)c2=O)CC1 (centres undefined)	5.9	1.4	1.4	-0.6	22.1
Cc1cc(C)cc(C(=O)OCC(=O)Nc2cccc(S(=O)(=O)NC3=NCCCCC3)c2)c1	3.3	-5.3	4.4	0.6	-45.5*
Cc1ccc(S(=O)(=O)N2CCOCC2)cc1NC(=O)COC(=O)c1cccnc1Cl	4.4	-5.5	0.4	0.2	-64.2*
CCOc1ccc(N(CC)C(=O)c2cc3c(s2)-c2ccc(Cl)cc2SC3)cc1	3.2	-3.1	2.9	-2.1	3.3
CCOC(=O)c1cccc(N/C=C/C(=O)c2ccc(OC)c(OC)c2)c1	2.0	-7.0	6.5	-1.9	2.3
CCOC(=O)C1=C(CN2CCCCCC2)NC(=O)NC1c1ccc2c(c1)OCO2 (centres undefined)	6.6	-1.3	-5.5	-0.3	10.8
CCOC(=O)/C=C1\NC(C)(C)Cc2cc(OC)c(OC)cc21	0.1	-6.0	21.9	1.2	-40.6*
COc1ccc(NC(=O)Cn2cc(C(=O)c3ccccc3OC)c(=O)c3ccc(C)nc32)cc1OC	0.3	1.0	-3.4	0.5	9.5
O=C(Nc1ccc(F)cc1F)c1cc2nc(-c3ccco3)cc(C(F)(F)Cl)n2n1	3.1	0.7	1.9	0.1	1.7
O=C(CNC(=O)c1ccc([N+](=O)[O-])cc1)OC(C(=O)Nc1cc(C(F)(F)F)ccc1Cl)c1ccccc1 (centres undefined)	5.1	-1.4	-5.1	1.7	33.6
CS(=O)(=O)N(Cc1ccc(Cl)cc1)c1ccc(C(=O)Nc2cccnc2)cc1	15.7	-9.8	19.3	1.4	-38.2*
C=CCn1c(COc2cccc3ccc(C)nc23)nnc1SCC(=O)OC	2.3	-3.8	-1.3	0.0	-12.3
COc1ccccc1N1CCN(C(=O)CSc2nc(C)c(C)c(=O)[nH]2)CC1	0.9	-3.0	-2.1	-0.6	-30.2*
OCC1CCCN(c2nc(CN3CCCCC3)nc3scc(-c4ccccc4)c23)C1 (centres undefined)	2.7	-1.6	4.1	0.2	-9.6
NCc1nc2cccnc2n1Cc1ccccc1Cl	0.3	-2.1	-2.6	-0.6	-31.1*
CCOc1cccc(-c2cc(C(=O)Nc3ccon3)c3ccccc3n2)c1	-1.7	-2.2	1.7	0.3	-4.7
O=C(O)c1ccc2c(c1)C(=O)N([C@H](Cc1ccc(F)cc1)C(=O)O)C2=O	1.1	6.0	4.5	0.7	-11.8
COc1ccccc1Nc1ncnc2nc[nH]c12	-0.4	-6.3	3.4	0.0	-9.2
CCc1ccc(C(=O)CC2(O)C(=O)N(Cc3ccc(C)cc3)c3ccccc32)cc1 (centres undefined)	-0.8	2.2	-6.5	-0.3	-4.0
O=c1cc2nc(-c3ccccc3F)nc(SCc3ccc(Br)cc3)n2[nH]1	5.7	-4.0	-0.2	0.0	-13.4
